Screening data as filed in PubChem.
Hits are enriched below; roughly 11% of the tested compounds scored in any of these assays.
Vaccinia Venus: vaccinia inhibition (Venus reporter); Vaccinia virus Venus reporter expression, fluorescence; Potency, µM (titrated, usually from 36.5 µM), most hits filed as inhibitors; 330,000 compounds, 0.46% hits; AID 720580; calls by dose curve; tested in A549 cells; note: nearly all actives have a fitted effect of over 30% in size
Pf growth 96h: P. falciparum growth inhibition at 96 hour, primary screen for plastid delayed-death inhibitors; P. falciparum luciferase reporter growth, 96 h; Potency, µM (highest dose often 28.7 µM), usual class: inhibitors; 320,000 compounds, 6.9% hits
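Plates of compound plus infected erythrocytes (2% hematocrit, 0.05% parasitemia final) incubate 96 hours, 37 C, 5% CO2. Detection reagent added; reduced luminescence from the parasites' luciferase reporter flags inhibition.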
Vaccinia mCherry: vaccinia inhibition (mCherry reporter); Vaccinia virus mCherry reporter infection, fluorescence; Potency, µM (doses to about 36.5 µM), hits mostly inhibitors; 310,000 compounds, 0.63% hits; calls by dose curve; tested in A549 cells; note: nearly all actives have a fitted effect of over 35% in size
NS1 function inh: inhibitors of influenza NS1 protein function. Potency, µM (doses to about 46.1 µM). 270,000 compounds, 0.4% hits. AID 2326; calls by dose curve; note: actives are rising curves; nearly all actives have a fitted effect of over 50% in size
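Growth recovery, yeast-based: influenza A NS1 expressed in S. cerevisiae causes slow growth, and suppressors are detected by OD600. The parent strain without NS1 is used as positive control.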
Pf growth 48h: P. falciparum growth inhibition at 48 hours (one generation); 310,000 compounds, 5.9% hits; AID 504832; Potency, µM (titrated, usually from 28.7 µM), actives largely listed as inhibitors; P. falciparum luciferase growth in erythrocytes, 48 h
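Erythrocytes infected with P. falciparum carrying an integrated firefly luciferase reporter (2% hematocrit, 0.1% parasitemia final) were exposed to compounds in RPMI 1640 with 0.5% Albumax at 37 C, 5% CO2. Growth inhibition was scored as reduced luminescence.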
HCV inhibitor: inhibitors of hepatitis C virus infection | Huh7.5.1 HCVcc-Cre infection, luciferase reporter, 44 h | Potency, µM (doses to about 41.8 µM), hits mostly inhibitors | 340,000 compounds, 3.4% hits | AID 651820
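After 44 h co-culture of compound, cells and HCVcc-Cre (~0.5 moi), substrate is added for 15 min at room temperature and luciferase measured over 15 sec. Cells were seeded at 1,000/well and pre-cultured 4 h.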
NS1 inh valid: influenza NS1 function inhibition validation; shares compounds with NS1 function inh; influenza NS1 function cell assay, 15-point titration; activity change, negative = inhibition, % at 32.9 µM; 1,400 tested, under 10 active; AID 492980; calls by dose curve
Flu PR8 replic: influenza NS1 inhibitors: inhibition of influenza A/PR/8/34 replication; shares compounds with NS1 function inh; MDCK infected influenza A/PR/8/34, virus titer TCID50; active compounds read low; virus titer (log TCID50), log10 TCID50 at 5 µM; 95 compounds, 30% hits; call rule not given here
Each line names hits and unclear results; the compound was inactive in the other large screens (follow-up assays come after a bar, where shown). Unless noted, calls come from the whole dose curve; as a rule, active = well fitted inhibition curve with a large enough effect; inconclusive = small, poorly fitted or top-dose-only effect, or another doubt; inactive = no such curve, though single readings can be large or run the other way.

COc1ccc(COc2cc(-c3cccc(OC)c3)nc3ccc(NC(=O)c4ccc(N(C)C)cc4)cc23)cc1	Pf growth 96h 2.94µM, Vaccinia mCherry inconclusive, NS1 function inh 10µM, Pf growth 48h 2.33µM, HCV inhibitor inconclusive | NS1 inh valid inconclusive
O=S(=O)(c1ccc(NC(=S)NCCC(c2ccccc2)c2ccccc2)cc1)N1CCOCC1	Vaccinia Venus 11.2µM, Pf growth 96h 8.28µM, Vaccinia mCherry 10µM, NS1 function inh 14.1µM, Pf growth 48h inconclusive, HCV inhibitor inconclusive | NS1 inh valid inactive
Cc1nnc(SCC(=O)Nc2nccs2)s1	NS1 function inh inconclusive (no result: Vaccinia Venus, Vaccinia mCherry)
Cc1ccc2c(C)nc(/N=C(\N)NC(=O)N3c4ccccc4Sc4ccccc43)nc2c1	NS1 function inh inconclusive, Pf growth 48h 13.1µM, HCV inhibitor inconclusive | NS1 inh valid inactive
NC(=NCCc1ccccc1)NS(=O)(=O)c1ccccc1	none
Fc1ccccc1C1c2[nH]c3ccccc3c2CCN1CCCn1cccn1 (stereo unspecified)	Vaccinia mCherry inconclusive, Pf growth 48h inconclusive
NC(=O)[C@H]1CC2(CC(c3cccc(NC(=O)CC(c4ccccc4)c4ccccc4)c3)=NO2)CN1C(=O)CC(c1ccccc1)c1ccccc1 (stereo partly specified)	Pf growth 96h inconclusive, NS1 function inh 7.08µM, Pf growth 48h 11.7µM | NS1 inh valid inactive | Flu PR8 replic inactive
CCCCc1n[nH]c2c1/C(=N/O)CC(c1ccccc1)C2 (stereo unspecified)	NS1 function inh inconclusive, HCV inhibitor inconclusive (no result: Vaccinia mCherry) | NS1 inh valid inactive
COc1ccc(-c2cc(C(=O)N3CCC3)c3ccccc3n2)cc1OC	Pf growth 48h inconclusive (no result: NS1 function inh)
CN(C)C(=S)Nc1ccc2c(c1)OCCO2	Pf growth 48h inconclusive
Oc1ccc2ccccc2c1-c1sc(Nc2ccccc2)n[n+]1-c1ccc(F)cc1	Pf growth 96h inconclusive, NS1 function inh inconclusive, Pf growth 48h inconclusive | NS1 inh valid inactive
NC(=O)[C@@H]1CC2(CC(c3cccc(NC(=O)CC(c4ccccc4)c4ccccc4)c3)=NO2)CN1C(=O)c1ccc(Cl)cc1 (stereo partly specified)	Vaccinia Venus inconclusive, Pf growth 96h inconclusive, Vaccinia mCherry inconclusive, NS1 function inh 3.98µM, Pf growth 48h inconclusive, HCV inhibitor inconclusive | NS1 inh valid inactive
Cc1nn(C)c(C)c1CCC(=O)N1CCCC(N2CCN(c3ccc(F)cc3)CC2)C1 (stereo unspecified)	NS1 function inh inconclusive, Pf growth 48h inconclusive (no result: Vaccinia Venus, Vaccinia mCherry) | NS1 inh valid inactive
COc1ccc(N=C2SCC(=O)N2c2ccc(OC)cc2)cc1	Pf growth 96h inconclusive (no result: Pf growth 48h)
COC(=O)C1CCN(c2cnccn2)CC1	Pf growth 96h inconclusive
O=c1[nH]c(=S)n(-c2ccc(Br)cc2)c(O)c1C=Nc1ccc(N2CCOCC2)cc1	NS1 function inh 7.94µM | NS1 inh valid inactive
O=C(NCC1CCCO1)c1ccc2c(c1)N(Cc1ccccc1)C(=O)CS2=O (stereo unspecified)	Pf growth 48h inconclusive
CC1(NC(=O)c2cc(-c3cccs3)nn2-c2ccccc2)CCS(=O)(=O)C1 (stereo unspecified)	none (no result: NS1 function inh)
COc1ccc(COc2cc(-c3cccc(OC)c3)nc3ccc(N)cc23)cc1	Vaccinia Venus inconclusive, Pf growth 96h 5.86µM, Vaccinia mCherry inconclusive, NS1 function inh 4.47µM, Pf growth 48h 14.7µM, HCV inhibitor inconclusive | NS1 inh valid inactive
